Among the data in PubChem BioAssay AID1578 (Sanford-Burnham Center for Chemical Genomics, 2009) are inhibition values, retold here.

Screen size: about 290,000 compounds; about 3,000 (1%) were called active. This excerpt belongs to a sample that is enriched for actives. Unmarked numbers belong to inactive results. No stated cut-off is given here; in the data, active means inhibition mostly above about 36% (no sharp cut-off); inactive means mostly below about 34%.

The assay can be described thus: inhibition of NOD1-driven NF-kB reporter – cell-based, luminescence, uHTS, primary screen (AID 1578).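 Further: HEK-293T reporter cells stimulated with the NOD1 agonist gamma-tri-DAP.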 To be noted: NOD1-driven NF-kB luciferase reporter cells, at 4 µM, hits give high values.
Consider `O=C(NC1CCCC1)C(c1ccc(F)cc1)N(C(=O)c1csnn1)c1ccccc1` (stereo not given), for which the inhibition (in general, the drop in the measured response relative to a control, in per cent) was -27.7%. To `CN1CCN(C(=O)C2CCCN(S(=O)(=O)c3ccc(F)cc3)C2)CC1` (stereo not given) belongs -7.3%. In the case of `O=C(NCCCn1ccnc1)/C(=C/c1ccccc1)NC(=O)c1ccccc1`, the inhibition is 32.8%. For `O=C(CNc1ccccc1)N/N=C/c1c(O)ccc2ccccc12`, the inhibition is -10.9%. The same measure for `C/C(=N\NC(=O)C1CC1)c1cccs1`: -17.5%; for `O=C(N/N=C/c1ccc(N2CCOCC2)cc1)c1ccccc1OCCOc1ccccc1`: 58.8% (active); for `CN(c1ccccc1)S(=O)(=O)c1ccc(Cl)c(C(=O)Nc2nc3ccccc3[nH]2)c1`: 3.8%. In the case of `Fc1ccccc1Cc1nnc2n1N=C(c1ccc(Cl)cc1)CS2`, the inhibition was -16%. For the compound `O=C(NN/C(=N/S(=O)(=O)c1ccc(Cl)cc1)c1ccccc1)c1ccc(O)cc1`, the inhibition is -79.7%. As to `O=S(=O)(NC1CC1)c1cccc(S(=O)(=O)N2CCCC2)c1`, the inhibition is -9.9%. As for `Cc1[nH]nc(SCC(=O)NCc2ccc(Cl)cc2)c1[N+](=O)[O-]`, the inhibition was -33.8%. To `COc1ccc(/C=C/C(=O)c2ccc(Cl)s2)cc1O` belongs -46%; to `O=C(c1ccc2c(Cl)c3c(nc2c1)CCCC3)N1CCC(N2CCCCC2)CC1`, -13.1%; to `COc1ccc(OC)c(NS(=O)(=O)c2ccc(-c3coc(C)n3)cc2)c1`, 29.1%. The same measure for `Cc1[nH]n(-c2ccccc2)c(=O)c1C(=O)c1ccccc1`: -3.5%; for `Cc1ccc(S(=O)(=O)CCC(=O)OCC(=O)c2c[nH]c3ccccc23)cc1`: 17.3%.

Consider `COc1ccc(C(C(=O)NC2CCCCC2)N(C(=O)c2snc(C(N)=O)c2N)c2ccc(OC)cc2OC)cc1` (stereo not given), for which the inhibition was -7.1%. Regarding `Cc1cc(C)n(-c2ccc(C(=O)Nc3ccccn3)cc2)n1`, the inhibition was -30.3%. For the compound `CC(C)Oc1cccc(NC(=O)c2cnccc2C(F)(F)F)c1`, the inhibition is -4.2%. For the compound `Cc1cc(C)cc(C(=O)N2CCN=C2SCc2ccc([N+](=O)[O-])cc2)c1`, the inhibition is 41%. As for `COc1ccc(C(=O)Nc2nnc(Cc3ccccc3)s2)c(OC)c1`, the inhibition is -43.9%. To `CC(=O)c1c(O)c2ccccc2n(C2CCCCC2)c1=O` belongs 57.4% (active). Regarding `Cc1nn(CCc2nn[nH]n2)c2nc(C(F)(F)F)cc(C(F)(F)F)c12`, the inhibition is -7.9%. The same measure for `CCOc1ccc(N2C(=O)CC(/C=C3/N(C)c4ccccc4C3(C)C)C2=O)cc1` (stereo not given): -9.6%; for `Cc1ccc(C(=O)N/C(=C\c2cccc([N+](=O)[O-])c2)C(=O)OCN2C(=O)c3ccccc3C2=O)cc1`: -36.4%. To `Cc1ccc(S(=O)(=O)NCc2ccc(C(=O)N3CCN(c4ccccc4)CC3)cc2)cc1` belongs 15.5%; to `COc1ccc(OC)c(N/C=C/C(=O)c2ccc(OC)c(OC)c2)c1`, -24.7%; to `COCCNC(=O)/C(C#N)=C/C=C/c1ccccc1[N+](=O)[O-]`, 76.2% (active). Consider `Cc1ccc2c(c1)N(CC(=O)NC1CCCC1)C(=O)CO2`, for which the inhibition was -27.1%.

For `Brc1cccc(-c2nc3cccnc3nc2-c2cccc(Br)c2)c1`, the inhibition is 23.6%. For `CCc1ccc(OCc2nnc(SCCN3CCOCC3)n2CC)cc1`, the inhibition is -13.7%. To `Cc1ccc(-c2noc(C3CCCCC3)n2)cc1` belongs -58.2%; to `Cc1nnc(SCc2cn3ccsc3n2)n(N)c1=O`, 8.4%. The same measure for `COc1ccc(OCC(=O)NNC(=S)NC(=O)c2ccc(Br)o2)cc1`: -38.4%. The same measure for `COc1ccc(/C=C2\CC/C(=C\c3ccc(OC)cc3OC)C2=O)c(OC)c1`: -1.2%.

Take `COc1cccc(OCc2cc(C(=O)N(C)C3CC(C)(C)NC(C)(C)C3)no2)c1`: the inhibition was -22.6%.

In the case of `C=CCc1ccc(O)c(-c2ccc(O)c(CC=C)c2)c1`, the inhibition is -6.9%. Turning to `Cc1cccc2nc(CSc3nc4[nH]ncc4c(=O)n3-c3cccc(Cl)c3)cc(=O)n12`, the inhibition is 75.3% (active). To `Cc1nnn(C23C[C@@H]4C[C@@H](CC(C(=O)N5CCN(c6ccccc6)CC5)(C4)C2)C3)n1` belongs -7%. The same measure for `CC(C)N(CCCNC(=O)c1ccc(CS(=O)(=O)c2c(Cl)cccc2Cl)o1)Cc1ccccc1`: -4.4%; for `O=C(NCCCn1ccnc1)c1ccc(Cl)c(Cl)c1`: 3.9%; for `CCCC(=O)OC/C(O)=C(\C#N)c1nc2ccccc2[nH]1`: 105% (active).

Regarding `Cc1cc(C)c(-n2c(SCCS(=O)(=O)c3ccc(F)cc3)n[nH]c2=O)c(C)c1`, the inhibition was 69.7% (active). As to `COC(=O)c1c(N2C(=O)Nc3ccccc3N2O)sc(C)c1C`, the inhibition was -21.8%.

With `Oc1c(Cl)cc(Cl)c(Cl)c1Cc1c(O)c(Cl)cc(Cl)c1Cl`, the inhibition is 85.9% (active). For the compound `Cc1c(C2=CCN(S(=O)(=O)c3ccc(Br)cc3)CC2)c2ccccc2n1C`, the inhibition is 0.5%. To `N#C/C(=C\C=C\c1ccccc1)C(=O)NCc1ccco1` belongs 19.2%; to `O=S(=O)(NCc1nc2ccccc2[nH]1)c1ccccc1`, -21.9%; to `COc1cc(/C=N/NC(=O)C(=O)NCc2cccnc2)cc(OC)c1OC`, -15.5%. For the compound `CC(=O)c1ccc(Oc2ccc(C(=O)c3ccc(C)c(C)c3)cc2[N+](=O)[O-])cc1`, the inhibition was 69.6% (active). As for `O=C(NCC1CCCO1)c1cc2c([nH]c3ccccc32)c(-c2cccc(Cl)c2)n1` (stereo not given), the inhibition was 73.1% (active). On to `COc1ccc(-c2nnn(CC(=O)c3c[nH]c4ccccc34)n2)cc1OC`, for which the inhibition is -7.9%. The same measure for `CC(Oc1ccc(Cl)cc1Cl)c1nc(-c2ccc(NC(=O)c3ccco3)cc2)no1` (stereo not given): -12.3%; for `CCn1c(C)nc2cc(C(=O)n3cc(C(=O)c4cc(F)ccc4O)cn3)ccc21`: 23.8%; for `Cc1ccc(-n2[nH]c(=O)c3cccnc32)cc1`: 4.2%. With `Cc1cccc(NC(NC(=O)c2ccccc2[N+](=O)[O-])C(Cl)(Cl)Cl)c1` (stereo not given), the inhibition was -3.9%. To `O=c1c(/C=N\NS(=O)(=O)c2ccccc2)coc2ccc(Cl)cc12` belongs 69.9% (active); to `O=c1cc(C(F)(F)F)[nH]c2c(OC(F)(F)F)cccc12`, 15.5%.

`COc1ccc(CCNC(=O)CSc2ccc(-c3ccco3)nn2)cc1OC`: the inhibition was -15.4%.

Regarding `O=S(=O)(CC(CN1CCCCC1)N1CCCCC1)c1ccc2ccccc2c1` (stereo not given), the inhibition was -6.3%.
